# Columns and labels:
# Assay in all cases: DAPPL (digital affinity profiling via proximity ligation, sequencing); 10 mM Tris-HCl pH 7.5, 50 mM NaCl, 1 mM DTT, 4% glycerol, room temperature, 30 min; GST-TFs on glutathione beads, 16-mer random dsDNA library, 0.1% formaldehyde crosslink after washing; high values mean tight binding
# [1] = target: T1, FEV (Homo sapiens, UniProt Q99581 1-238); conditions: protein: recombinant; tags: N-terminal GST; dsDNA, one strand shown
# T1 sequence: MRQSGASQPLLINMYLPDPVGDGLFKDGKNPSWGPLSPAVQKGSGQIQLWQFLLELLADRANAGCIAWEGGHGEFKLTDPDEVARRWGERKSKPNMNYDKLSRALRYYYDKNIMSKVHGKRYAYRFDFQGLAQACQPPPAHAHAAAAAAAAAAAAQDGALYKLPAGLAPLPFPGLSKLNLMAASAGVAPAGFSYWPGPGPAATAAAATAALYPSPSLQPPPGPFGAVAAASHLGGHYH
# Summary of the method: (§1)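 The binding signal reported is, for every hexamer, its read frequency for a factor over its read frequency for the tag-only sample. Reads came from pools of yeast-expressed, GST-fused human transcription factors on glutathione beads, barcoded with DNA and mixed with that sample, which were incubated with 200 nmole of a random double-stranded 16-mer DNA library in Tris/NaCl/DTT/glycerol buffer at room temperature for 30 min. After washing, the pools were crosslinked with 0.1% formaldehyde, proximity-ligated with BsaI/T4 ligase for 1 h at 37 °C, PCR-amplified and sequenced on an Illumina NextSeq500.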
# [2] = target: ETV5 (Homo sapiens, UniProt P41161 1-510); conditions: protein: recombinant; tags: N-terminal GST; dsDNA, one strand shown
# ETV5, sequence (P41161 whole entry): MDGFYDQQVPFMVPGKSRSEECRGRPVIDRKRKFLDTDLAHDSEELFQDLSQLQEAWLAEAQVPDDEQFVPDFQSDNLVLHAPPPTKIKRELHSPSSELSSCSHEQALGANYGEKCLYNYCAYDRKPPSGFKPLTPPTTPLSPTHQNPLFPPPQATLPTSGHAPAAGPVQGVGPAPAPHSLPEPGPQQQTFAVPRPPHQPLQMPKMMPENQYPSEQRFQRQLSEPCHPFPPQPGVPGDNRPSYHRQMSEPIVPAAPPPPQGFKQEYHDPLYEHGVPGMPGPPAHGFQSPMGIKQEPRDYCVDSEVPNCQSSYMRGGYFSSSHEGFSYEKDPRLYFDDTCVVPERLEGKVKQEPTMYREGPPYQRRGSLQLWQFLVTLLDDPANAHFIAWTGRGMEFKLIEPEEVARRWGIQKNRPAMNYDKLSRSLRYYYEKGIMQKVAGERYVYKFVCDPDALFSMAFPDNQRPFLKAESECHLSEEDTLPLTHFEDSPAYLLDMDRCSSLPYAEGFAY
# Summary of the method: as §1
# [3] = target: HSF1 (Homo sapiens, UniProt Q00613 1-529); conditions: protein: recombinant; tags: N-terminal GST; chain copies: 3; dsDNA, one strand shown
# HSF1, sequence (Q00613 whole entry): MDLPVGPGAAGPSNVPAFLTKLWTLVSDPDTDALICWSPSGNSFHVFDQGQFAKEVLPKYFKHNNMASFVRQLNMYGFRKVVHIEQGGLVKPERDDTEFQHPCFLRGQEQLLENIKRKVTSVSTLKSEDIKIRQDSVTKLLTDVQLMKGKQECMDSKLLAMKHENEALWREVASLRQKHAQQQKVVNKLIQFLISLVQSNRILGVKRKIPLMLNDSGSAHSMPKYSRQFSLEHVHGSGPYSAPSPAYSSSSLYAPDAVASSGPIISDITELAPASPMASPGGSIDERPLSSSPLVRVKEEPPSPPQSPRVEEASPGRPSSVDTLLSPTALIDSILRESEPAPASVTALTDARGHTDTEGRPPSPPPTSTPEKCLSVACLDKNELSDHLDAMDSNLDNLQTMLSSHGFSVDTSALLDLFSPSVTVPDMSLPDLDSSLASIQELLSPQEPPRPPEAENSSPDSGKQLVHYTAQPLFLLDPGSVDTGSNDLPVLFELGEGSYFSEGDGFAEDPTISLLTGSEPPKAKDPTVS
# Summary of the method: as §1
# [4] = target: T2, SPIC (Homo sapiens, UniProt Q8N5J4 1-248); conditions: protein: recombinant; tags: N-terminal GST; dsDNA, one strand shown
# T2 sequence: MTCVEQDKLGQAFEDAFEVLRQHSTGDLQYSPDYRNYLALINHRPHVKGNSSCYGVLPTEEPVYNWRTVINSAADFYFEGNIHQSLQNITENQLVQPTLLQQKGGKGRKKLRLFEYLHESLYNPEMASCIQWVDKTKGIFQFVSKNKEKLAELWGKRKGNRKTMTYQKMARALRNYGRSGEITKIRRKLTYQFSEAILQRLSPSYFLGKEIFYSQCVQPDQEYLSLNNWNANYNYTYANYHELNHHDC
# Summary of the method: as §1
# [5] = target: ELF4 (Homo sapiens, UniProt Q99607 1-663); conditions: protein: recombinant; tags: N-terminal GST; dsDNA, one strand shown
# ELF4, sequence (Q99607 whole entry): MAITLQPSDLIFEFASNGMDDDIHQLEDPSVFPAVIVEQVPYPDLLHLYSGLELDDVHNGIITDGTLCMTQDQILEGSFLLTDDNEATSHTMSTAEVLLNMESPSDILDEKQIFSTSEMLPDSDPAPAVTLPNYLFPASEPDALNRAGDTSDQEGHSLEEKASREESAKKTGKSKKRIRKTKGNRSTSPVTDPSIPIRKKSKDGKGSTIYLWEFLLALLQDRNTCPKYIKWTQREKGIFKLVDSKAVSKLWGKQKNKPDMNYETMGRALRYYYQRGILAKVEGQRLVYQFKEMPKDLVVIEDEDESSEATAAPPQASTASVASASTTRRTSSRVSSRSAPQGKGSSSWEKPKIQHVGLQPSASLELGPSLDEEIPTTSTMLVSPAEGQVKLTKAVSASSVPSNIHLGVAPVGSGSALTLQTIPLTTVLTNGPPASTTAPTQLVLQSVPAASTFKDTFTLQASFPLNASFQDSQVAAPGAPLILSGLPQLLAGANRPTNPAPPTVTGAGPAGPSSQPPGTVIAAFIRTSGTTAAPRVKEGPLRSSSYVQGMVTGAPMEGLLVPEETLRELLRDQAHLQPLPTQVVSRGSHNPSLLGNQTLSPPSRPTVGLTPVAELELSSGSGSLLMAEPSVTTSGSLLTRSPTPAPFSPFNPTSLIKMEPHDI
# Summary of the method: as §1
# [6] = target: T3, ELK4 (Homo sapiens, UniProt P28324-2 1-405); conditions: protein: recombinant; tags: N-terminal GST; dsDNA, one strand shown
# T3 sequence: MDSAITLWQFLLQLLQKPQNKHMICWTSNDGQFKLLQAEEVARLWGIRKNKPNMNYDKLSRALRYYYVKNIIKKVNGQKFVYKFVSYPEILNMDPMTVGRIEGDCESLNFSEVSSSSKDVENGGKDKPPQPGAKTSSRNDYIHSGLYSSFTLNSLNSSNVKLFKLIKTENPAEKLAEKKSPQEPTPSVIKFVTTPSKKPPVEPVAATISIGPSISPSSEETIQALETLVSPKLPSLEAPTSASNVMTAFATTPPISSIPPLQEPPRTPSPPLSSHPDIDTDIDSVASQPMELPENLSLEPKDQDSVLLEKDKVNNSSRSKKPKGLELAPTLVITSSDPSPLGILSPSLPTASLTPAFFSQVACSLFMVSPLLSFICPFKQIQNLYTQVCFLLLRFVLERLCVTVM
# Summary of the method: as §1
# [7] = target: T4, ELF3 (Homo sapiens, UniProt P78545 1-371); conditions: protein: recombinant; tags: N-terminal GST; dsDNA, one strand shown
# T4 sequence: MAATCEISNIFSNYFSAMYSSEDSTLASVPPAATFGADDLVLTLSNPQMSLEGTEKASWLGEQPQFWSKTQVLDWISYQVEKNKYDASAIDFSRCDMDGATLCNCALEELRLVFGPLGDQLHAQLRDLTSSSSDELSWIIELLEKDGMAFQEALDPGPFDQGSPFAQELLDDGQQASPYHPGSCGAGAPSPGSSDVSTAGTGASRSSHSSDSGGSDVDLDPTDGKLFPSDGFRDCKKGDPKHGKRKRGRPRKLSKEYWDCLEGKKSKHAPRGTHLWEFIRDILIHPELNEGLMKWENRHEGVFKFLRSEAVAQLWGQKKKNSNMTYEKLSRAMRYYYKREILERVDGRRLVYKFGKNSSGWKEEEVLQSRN
# Summary of the method: as §1
# [8] = target: CRX (Homo sapiens, UniProt O43186 1-299); conditions: protein: recombinant; tags: N-terminal GST; dsDNA, one strand shown
# CRX, sequence (O43186 whole entry): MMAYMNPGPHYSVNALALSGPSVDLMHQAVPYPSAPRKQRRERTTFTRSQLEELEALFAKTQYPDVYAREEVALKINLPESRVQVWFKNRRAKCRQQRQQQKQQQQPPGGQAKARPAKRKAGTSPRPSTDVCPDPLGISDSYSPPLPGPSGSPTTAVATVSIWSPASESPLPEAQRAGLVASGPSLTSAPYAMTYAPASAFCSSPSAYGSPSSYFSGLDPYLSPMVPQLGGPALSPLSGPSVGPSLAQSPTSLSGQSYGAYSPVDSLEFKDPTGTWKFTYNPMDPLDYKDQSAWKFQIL
# Summary of the method: as §1
# [9] = target: ETV1 (Homo sapiens, UniProt P50549 1-477); conditions: protein: recombinant; tags: N-terminal GST; dsDNA, one strand shown
# ETV1, sequence (P50549 whole entry): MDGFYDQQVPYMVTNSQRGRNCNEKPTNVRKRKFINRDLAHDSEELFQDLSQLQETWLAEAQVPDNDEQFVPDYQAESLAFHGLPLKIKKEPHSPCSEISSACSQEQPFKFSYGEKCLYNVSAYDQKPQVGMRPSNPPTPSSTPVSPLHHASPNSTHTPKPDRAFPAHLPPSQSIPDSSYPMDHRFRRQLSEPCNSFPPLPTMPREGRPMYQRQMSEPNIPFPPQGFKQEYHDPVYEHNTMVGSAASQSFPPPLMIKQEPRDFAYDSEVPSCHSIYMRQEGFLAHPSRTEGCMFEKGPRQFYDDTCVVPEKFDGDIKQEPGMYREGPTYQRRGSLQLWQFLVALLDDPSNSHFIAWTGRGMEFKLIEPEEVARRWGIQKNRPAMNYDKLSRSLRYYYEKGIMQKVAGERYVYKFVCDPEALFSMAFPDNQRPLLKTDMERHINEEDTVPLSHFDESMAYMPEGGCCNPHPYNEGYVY
# Summary of the method: as §1
# [10] = target: T5, ERF (Homo sapiens, UniProt P50548 1-548); conditions: protein: recombinant; tags: N-terminal GST; dsDNA, one strand shown
# T5 sequence: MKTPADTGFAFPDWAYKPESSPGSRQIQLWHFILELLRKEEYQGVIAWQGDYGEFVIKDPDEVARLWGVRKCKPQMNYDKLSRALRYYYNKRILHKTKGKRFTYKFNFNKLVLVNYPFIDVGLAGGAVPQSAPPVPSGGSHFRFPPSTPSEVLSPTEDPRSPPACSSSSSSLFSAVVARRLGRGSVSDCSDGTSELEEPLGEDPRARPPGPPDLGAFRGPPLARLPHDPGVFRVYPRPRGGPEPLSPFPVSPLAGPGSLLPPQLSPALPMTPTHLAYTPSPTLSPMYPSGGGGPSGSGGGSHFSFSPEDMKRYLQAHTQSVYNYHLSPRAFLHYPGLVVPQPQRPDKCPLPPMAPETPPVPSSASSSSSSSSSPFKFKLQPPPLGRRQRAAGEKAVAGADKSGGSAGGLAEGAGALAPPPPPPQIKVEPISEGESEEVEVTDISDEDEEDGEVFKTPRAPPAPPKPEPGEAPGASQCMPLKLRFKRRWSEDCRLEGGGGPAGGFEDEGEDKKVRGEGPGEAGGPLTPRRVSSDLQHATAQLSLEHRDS
# Summary of the method: as §1
# [11] = target: T6, ETV3L (Homo sapiens, UniProt Q6ZN32 1-361); conditions: protein: recombinant; tags: N-terminal GST; dsDNA, one strand shown
# T6 sequence: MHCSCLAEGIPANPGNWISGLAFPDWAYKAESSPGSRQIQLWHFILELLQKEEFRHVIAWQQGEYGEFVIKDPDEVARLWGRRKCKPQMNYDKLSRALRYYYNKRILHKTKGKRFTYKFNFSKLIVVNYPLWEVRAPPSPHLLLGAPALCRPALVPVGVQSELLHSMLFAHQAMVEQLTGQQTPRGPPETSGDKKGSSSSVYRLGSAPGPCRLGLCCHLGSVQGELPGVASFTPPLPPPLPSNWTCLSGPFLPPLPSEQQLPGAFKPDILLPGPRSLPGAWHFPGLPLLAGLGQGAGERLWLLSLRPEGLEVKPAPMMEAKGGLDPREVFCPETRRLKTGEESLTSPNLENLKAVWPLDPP
# Summary of the method: as §1
# [12] = target: T7, ETS2 (Homo sapiens, UniProt P15036 1-469); conditions: protein: recombinant; tags: N-terminal GST; dsDNA, one strand shown
# T7 sequence: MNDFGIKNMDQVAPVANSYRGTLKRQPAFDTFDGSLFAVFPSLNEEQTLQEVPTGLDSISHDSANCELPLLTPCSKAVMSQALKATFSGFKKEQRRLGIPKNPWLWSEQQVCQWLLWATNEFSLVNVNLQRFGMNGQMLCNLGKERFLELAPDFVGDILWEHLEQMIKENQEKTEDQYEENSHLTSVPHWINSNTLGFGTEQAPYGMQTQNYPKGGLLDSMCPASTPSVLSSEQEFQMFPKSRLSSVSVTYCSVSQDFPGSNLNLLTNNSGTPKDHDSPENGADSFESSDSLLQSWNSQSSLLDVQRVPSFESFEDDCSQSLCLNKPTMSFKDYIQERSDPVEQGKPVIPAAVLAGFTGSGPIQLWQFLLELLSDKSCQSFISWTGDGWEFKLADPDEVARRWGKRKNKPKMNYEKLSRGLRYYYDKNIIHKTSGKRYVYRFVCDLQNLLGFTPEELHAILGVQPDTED
# Summary of the method: as §1
# [13] = target: T8, SPDEF (Homo sapiens, UniProt O95238 1-335); conditions: protein: recombinant; tags: N-terminal GST; dsDNA, one strand shown
# T8 sequence: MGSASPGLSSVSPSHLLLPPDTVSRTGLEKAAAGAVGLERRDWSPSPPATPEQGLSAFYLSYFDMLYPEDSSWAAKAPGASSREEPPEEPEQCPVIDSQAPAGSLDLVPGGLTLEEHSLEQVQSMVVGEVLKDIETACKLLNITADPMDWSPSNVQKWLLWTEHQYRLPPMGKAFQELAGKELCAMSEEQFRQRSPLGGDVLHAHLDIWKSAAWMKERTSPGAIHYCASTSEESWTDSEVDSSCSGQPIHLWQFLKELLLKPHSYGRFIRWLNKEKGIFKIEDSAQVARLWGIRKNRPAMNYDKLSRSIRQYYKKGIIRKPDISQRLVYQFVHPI
# Summary of the method: as §1
# [14] = target: T9, ETV7 (Homo sapiens, UniProt Q9Y603 1-341); conditions: protein: recombinant; tags: N-terminal GST; dsDNA, one strand shown
# T9 sequence: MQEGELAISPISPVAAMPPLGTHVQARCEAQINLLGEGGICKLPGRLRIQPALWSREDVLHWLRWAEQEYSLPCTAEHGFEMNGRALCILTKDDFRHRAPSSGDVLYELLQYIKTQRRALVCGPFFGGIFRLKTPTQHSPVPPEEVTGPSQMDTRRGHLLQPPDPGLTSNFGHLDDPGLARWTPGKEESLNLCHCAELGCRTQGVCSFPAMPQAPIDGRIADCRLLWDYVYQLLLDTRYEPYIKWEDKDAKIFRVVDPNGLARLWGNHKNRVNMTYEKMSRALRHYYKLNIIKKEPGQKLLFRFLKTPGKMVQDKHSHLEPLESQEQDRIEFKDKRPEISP
# Summary of the method: as §1
# [15] = target: T10, ELF5 (Homo sapiens, UniProt Q9UKW6-2 1-255); conditions: protein: recombinant; tags: N-terminal GST; dsDNA, one strand shown
# T10 sequence: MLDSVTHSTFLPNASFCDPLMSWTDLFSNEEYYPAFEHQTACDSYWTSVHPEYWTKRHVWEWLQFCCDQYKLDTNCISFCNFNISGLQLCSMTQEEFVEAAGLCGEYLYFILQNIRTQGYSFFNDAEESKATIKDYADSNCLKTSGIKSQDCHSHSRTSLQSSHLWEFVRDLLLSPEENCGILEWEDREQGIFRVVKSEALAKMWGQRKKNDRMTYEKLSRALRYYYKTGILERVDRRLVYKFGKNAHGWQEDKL
# Summary of the method: as §1
# [16] = target: T11, ETV3 (Homo sapiens, UniProt P41162-2 1-143); conditions: protein: recombinant; tags: N-terminal GST; dsDNA, one strand shown
# T11 sequence: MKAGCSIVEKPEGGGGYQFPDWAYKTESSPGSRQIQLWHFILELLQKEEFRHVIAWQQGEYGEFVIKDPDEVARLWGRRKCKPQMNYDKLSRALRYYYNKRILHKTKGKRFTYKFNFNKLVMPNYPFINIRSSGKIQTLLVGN
# Summary of the method: as §1
# [17] = target: ETV6 (Homo sapiens, UniProt P41212 1-452); conditions: protein: recombinant; tags: N-terminal GST; dsDNA, one strand shown
# ETV6, sequence (P41212 whole entry): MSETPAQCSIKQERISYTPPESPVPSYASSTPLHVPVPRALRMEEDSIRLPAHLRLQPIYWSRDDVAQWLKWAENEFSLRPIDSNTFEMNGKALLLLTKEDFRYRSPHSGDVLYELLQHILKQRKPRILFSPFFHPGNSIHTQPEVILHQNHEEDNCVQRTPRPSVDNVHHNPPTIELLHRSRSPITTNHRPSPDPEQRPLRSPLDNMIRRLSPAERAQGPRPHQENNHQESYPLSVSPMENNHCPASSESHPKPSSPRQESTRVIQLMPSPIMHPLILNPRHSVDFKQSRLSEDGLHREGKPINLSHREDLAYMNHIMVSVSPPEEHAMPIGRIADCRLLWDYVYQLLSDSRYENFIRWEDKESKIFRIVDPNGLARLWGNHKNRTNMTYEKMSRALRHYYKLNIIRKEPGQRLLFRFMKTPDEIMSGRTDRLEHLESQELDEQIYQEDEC
# Summary of the method: as §1
sequence,measurement,setting,value
TAGCAT,binding signal,[1],"1.13 fold enrichment (6-mer frequency, TF over GST control)"
same,binding signal,[2],"1.09 fold enrichment (6-mer frequency, TF over GST control)"
same,binding signal,[3],"1.38 fold enrichment (6-mer frequency, TF over GST control)"
same,binding signal,[4],"1.07 fold enrichment (6-mer frequency, TF over GST control)"
same,binding signal,[5],"1.16 fold enrichment (6-mer frequency, TF over GST control)"
same,binding signal,[6],"1.16 fold enrichment (6-mer frequency, TF over GST control)"
same,binding signal,[7],"1.15 fold enrichment (6-mer frequency, TF over GST control)"
same,binding signal,[8],"1.42 fold enrichment (6-mer frequency, TF over GST control)"
same,binding signal,[9],"1.17 fold enrichment (6-mer frequency, TF over GST control)"
same,binding signal,[10],"1.09 fold enrichment (6-mer frequency, TF over GST control)"
same,binding signal,[11],"1.14 fold enrichment (6-mer frequency, TF over GST control)"
same,binding signal,[12],"1.11 fold enrichment (6-mer frequency, TF over GST control)"
same,binding signal,[13],"1.21 fold enrichment (6-mer frequency, TF over GST control)"
same,binding signal,[14],"1.11 fold enrichment (6-mer frequency, TF over GST control)"
same,binding signal,[15],"1.01 fold enrichment (6-mer frequency, TF over GST control)"
same,binding signal,[16],"1.16 fold enrichment (6-mer frequency, TF over GST control)"
same,binding signal,[17],"1.15 fold enrichment (6-mer frequency, TF over GST control)"

# From paper PMC7862700, “An all-to-all approach to the identification of sequence-specific readers for epigenetic DNA modifications on cytosine”
